NF-kB expr up: compounds increasing NF-kB expression in human neuronal cells | NF-kB reporter expression; hits give high values | fold change at 12.5 µM | 1.6% of 190,000 active | AID 1239; in the data active = fold change above about 3.3
ssDAF-12 act: S. stercoralis DAF-12 activation, primary screen. HEK293 ssDAF-12/GRIP1 lit1-tk-luc reporter, luminescence; % of 3 µM dafachronic acid response. activation, % at 6.8 µM. 1% of 370,000 active;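 active = activation above the mean over all tested compounds plus 3 SD, cut at about 0.9% in these data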;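 also: 0% = DMSO-only wells and 100% = 3 µM delta7-dafachronic acid wells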
hgDAF12 agonist: activates the H. glycines DAF-12 receptor ligand-binding domain; HEK293 GAL4-hgDAF12 UAS-luciferase reporter, agonist luminescence; normalized to butyrate control; activation, % at 6.8 µM; 1.8% of 370,000 active;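 active = activation above a cutoff set at the mean of all screened compounds plus 3 SD, cut at about 10% in these data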;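 also: 0% = DMSO wells and 100% = sodium butyrate wells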
APP 5'UTR act: activates APP 5'UTR luciferase reporter | SH-SY5Y APP 5'UTR luciferase reporter, luminescence; zero percent = DMSO vehicle wells | activation, % at 2 µM | 1% of 190,000 active | AID 1276;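 active = activation above a set limit, based on mean plus 3 SD of controls, cut at about 140% in these data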
hcDAF-12 act: activates DAF-12 receptor from parasite H. contortus. HEK293 hcDAF-12 lit1-tk-luc reporter, luminescence; 0% DMSO, 100% Δ7-dafachronic acid. activation, % at 6.8 µM. 1.4% of 370,000 active. AID 652067;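 active = activation above the mean of all tested compounds plus 3 SD, cut at about 5.5% in these data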;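 also: 100% = response to 3 µM Δ7-dafachronic acid high control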
Active calls of the source: *; x = not tested or not shown. The list is not random: actives were taken first. Their share in the collection is about 3.4%.

SMILES	NF-kB expr up	ssDAF-12 act	hgDAF12 agonist	APP 5'UTR act	hcDAF-12 act
C=CCCC(=O)N1CCC(C(=O)NC2CCCc3ccccc32)CC1 (stereo not drawn)	x	-0.7	2.9	x	-3.6
O=C(Cc1ccccc1Cl)Nc1nc2ccccc2[nH]1	x	-0.2	1.9	x	6.0*
O=C(N/N=C/c1cn(-c2ccccc2)nc1-c1cc2ccccc2o1)c1ccccc1Br	1.92	0.8	6.9	187.5*	4.4
Cc1cc(C)n(-c2nc3ccccc3nc2Nc2ccc(CC(=O)O)cc2)n1	1.31	-1.3	-0.4	-10.2	2.2
Cc1c(Cl)c([N+](=O)[O-])nn1Cc1ccc(C(=O)Nc2ccc(Cl)cn2)o1	1.08	-1.8	-1.3	-7.6	-1.2
COc1ccc(-c2cn3ccccc3n2)cc1[N+](=O)[O-]	1	-0.7	11.3*	103.8	1.8
O=c1c2c(nc3cc(-c4ccccc4)[nH]n13)CCS2	7.74*	-0.2	6.6	113.1	2.6
O=C(N/N=C/c1ccc(O)cc1)c1ccncc1	x	-1.5	-0.6	x	-1.4
CCOc1cc(/C=N/NC(=O)c2ccc(NC(=O)C3CC3)cc2)ccc1O	x	-0.7	-1.8	x	2.8
C[C@H]1[C@@H](OC(=O)NCc2ccccc2)CC[C@@]23CCCN2C(=O)CCC[C@@H]13	x	-0.5	-3.8	x	-1.0
C=CCN1[C@H](CO)[C@H](c2ccc(C#CC3(O)CCCC3)cc2)[C@@H]1C#N	x	-1.5	0.0	x	-3.4
O=C(Nc1cccnc1)c1ccc(-c2ccccc2)cc1	3.95*	-0.6	9.7	109.9	1.7
O=C(CSc1nnc(COc2ccc(Cl)cc2)n1Cc1ccco1)Nc1ccc(OCc2ccccc2)cc1	x	-2.0	1.0	x	-0.9
N/C(Cc1ccc(Cl)cc1Cl)=N\OC(=O)c1ccccc1F	1.49	-1.5	3.6	35.5	6.0*
Cc1ccc(C(=O)O/N=C(\N)c2cccc([N+](=O)[O-])c2)cc1	3.76*	-0.4	5.8	158.4*	-0.2
CCOC(=O)c1ccc(NC(=O)c2ccccc2)cc1	3.06	-0.8	10.8*	82.0	3.9
O=C(CCc1ccccc1)N[C@H]1[C@H](OCc2ccccc2)CCC[C@@]12C(=O)N(Cc1ccccc1)c1ccccc12	x	-0.6	-2.8	x	-0.5
COc1cc(C(=O)NC2CCCCN(C(C)C)C2=O)cc(OC)c1OC (stereo not drawn)	x	-1.1	4.5	x	-2.2
Cc1cc(Br)ccc1SCC(=O)OC/C(O)=C(\C#N)c1nc2ccccc2[nH]1	x	1.1*	6.2	x	2.6
COc1ccc(NC(=O)O/N=C/c2ccccc2)cc1	x	-1.3	11.4*	x	1.6
O=C(O)c1cccc([N+](=O)[O-])c1C(=O)Nc1nc2ccccc2s1	1	-0.7	3.0	-2.7	3.5
O=C(CSc1nnc(-c2cccnc2)n1-c1ccccc1)Nc1ccccc1	0.94	-0.7	11.6*	17.4	-1.6
NNC(=O)c1ccc(COc2ccc3c(c2)CCC3)o1	1.31	-0.8	11.2*	14.1	-0.7
O=C(CSc1nnc(COc2ccccc2)n1-c1ccccc1)Nc1ccc2c(c1)OCCO2	x	-2.0	-2.7	x	-1.6
C#CCNC(=O)C[C@H]1C[C@@]2(C(=O)OC)C(=C[C@H](COCc3ccccc3)O[C@@H]2C)N(Cc2ccco2)C1=O	x	-1.1	3.5	x	1.3
SMILES	NF-kB expr up	ssDAF-12 act	hgDAF12 agonist	APP 5'UTR act	hcDAF-12 act
Cn1c(SC2CCCC2)nnc1-c1ccco1	x	-0.8	4.3	x	1.4
CCCOc1ccc(-c2cn3ccccc3n2)cc1[N+](=O)[O-]	4.13*	-0.7	11.9*	142.2*	-0.5
COc1ccc(/C=C/C(=O)c2c(C)nc3ccccn23)cc1	1.71	0.1	3.7	106.5	1.1
O=C(NCCC1=CCCCC1)c1ccc(CN2CCOCC2)cc1	2.62	0.9*	7.0	101.8	5.2
O=C(Nc1ccccc1)Nc1c(-c2ccc(F)cc2)nc2ncccn12	x	-0.5	-2.1	x	-2.8
COc1ccc(C(=O)N[C@H](C(=O)Nc2nc3ccccc3[nH]2)C(C)C)cc1	1.02	0.2	13.0*	-76.7	3.3
Cc1ccc(NC(=O)c2sccc2C)nc1	x	0.9	10.8*	x	4.7
Cc1cc(-c2cccc([N+](=O)[O-])c2)nc2ccccc12	1.49	-0.4	6.9	6.5	0.8
N#C/C(=C/c1ccc(N2CCCCC2)o1)C(=O)Nc1ccc(Cl)cc1	1.53	-1.6	11.2*	35.5	-0.9
CN=c1scc(-c2cccs2)n1/N=C/c1ccccc1O	0.17	-3.6	-21.1	-53.1	-11.2
CC(=O)Oc1c(Cl)cc(Cl)cc1/C=C/c1ccc2ccccc2n1	1.62	-1.2	0.9	1.9	1.0

High-throughput results (PubChem BioAssay)
